In article PMC5540273 (PLoS ONE, 2017):

Legend:
Conditions in all cases: concentration: 1 μM, replicates: in singlicate; n = 1
DCAMKL2 = system: T1, DCAMKL2
T1 construct: gene DCLK2

DCAMKL3 = system: T2, DCAMKL3
T2 construct: gene DCLK3

DDR1 = system: DDR1
DDR2 = system: DDR2
DLK = system: T3, DLK
T3 construct: gene MAP3K12

DMPK2 = system: T4, DMPK2
T4 construct: gene CDC42BPG

DMPK = system: DMPK
DRAK1 = system: T5, DRAK1
T5 construct: gene STK17A

DRAK2 = system: T6, DRAK2
T6 construct: gene STK17B

DYRK1A = system: DYRK1A
DYRK1B = system: DYRK1B
DYRK2 = system: DYRK2
EGFR = system: EGFR
EIF2AK1 = system: EIF2AK1
EPHA1 = system: EPHA1
EPHA2 = system: EPHA2
EPHA3 = system: EPHA3
EPHA4 = system: EPHA4
EPHA5 = system: EPHA5
EPHA6 = system: EPHA6
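Further: KINOMEscan kinase panel screen.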

SMILES | %Inh (DCAMKL2) | %Inh (DCAMKL3) | %Inh (DDR1) | %Inh (DDR2) | %Inh (DLK) | %Inh (DMPK2) | %Inh (DMPK) | %Inh (DRAK1) | %Inh (DRAK2) | %Inh (DYRK1A) | %Inh (DYRK1B) | %Inh (DYRK2) | %Inh (EGFR) | %Inh (EIF2AK1) | %Inh (EPHA1) | %Inh (EPHA2) | %Inh (EPHA3) | %Inh (EPHA4) | %Inh (EPHA5) | %Inh (EPHA6)
C[C@@H](Oc1cc(-n2cnc3cc(-c4ccnc(NCCS(C)(=O)=O)c4)ccc32)sc1C(N)=O)c1ccccc1Cl [GSK907232] | 1% | 0% | 0% | 0% | 12% | 0% | 0% | 0% | 4% | 31% | 0% | 15% | 35% | 1% | 9% | 16% | 0% | 10% | 0% | 23%
CC(C)c1nc(-c2cccc(NS(=O)(=O)c3c(F)cccc3F)c2F)c(-c2ccnc(Nc3ccc(N4CCOCC4)nc3)n2)s1 [GSK2008607] | 46% | 82% | 99.3% | 88% | 93.2% | 20% | 0% | 0% | 0% | 0% | 0% | 16% | 94.3% | 66% | 98.9% | 86% | 69% | 74% | 0% | 94.7%
COC(=O)Nc1nc2ccc(Oc3ccc(NC(=O)Nc4cc(C(F)(F)F)ccc4F)cc3)cc2n1C.Cl [GW692089] | 0% | 9% | 100% | 99.9% | 31% | 0% | 0% | 0% | 9% | 2% | 26% | 0% | 0% | 0% | 36% | 75% | 26% | 65% | 0% | 84%
CC(=O)N1CCN(c2ccc(Nc3nccc(-c4sc(C(C)C)nc4-c4cccc(NS(=O)(=O)c5cccc(Cl)c5)c4)n3)cn2)CC1 [GSK1660437] | 19% | 52% | 98.2% | 40% | 23% | 0% | 0% | 0% | 0% | 0% | 0% | 11% | 86% | 19% | 71% | 3% | 0% | 0% | 99.6% | 32%
O=C(NC1CCN(c2ccnc(Nc3ccc(F)cc3)n2)C1)c1cc2ccccc2s1 (stereo not shown) [GSK1379716] | 9% | 7% | 0% | 32% | 32% | 0% | 0% | 7% | 0% | 7% | 14% | 0% | 22% | 0% | 9% | 17% | 0% | 16% | 2% | 10%
Cl.c1ccc(-c2ccc3c(Nc4ccc5[nH]ccc5c4)ccnc3c2)nc1 [GW440138] | 0% | 17% | 99.4% | 79% | 43% | 0% | 0% | 0% | 2% | 0% | 0% | 0% | 89% | 0% | 48% | 1% | 8% | 0% | 0% | 54%
O=C(Nc1cccc(-c2nn3ccccc3c2-c2ccnc(Nc3cccc(C(F)(F)F)c3)n2)c1)c1c(F)cccc1F [GSK292658] | 0% | 0% | 99.3% | 50% | 2% | 49% | 0% | 0% | 0% | 9% | 1% | 3% | 98.2% | 0% | 5% | 8% | 0% | 5% | 0% | 7%
Cl.c1ccc(-c2ccc3c(Nc4ccc5[nH]ncc5c4)ccnc3c2)nc1 [GW440137] | 0% | 0% | 67% | 3% | 1% | 6% | 0% | 0% | 6% | 21% | 31% | 26% | 66% | 0% | 32% | 0% | 7% | 2% | 0% | 28%
